Shown are actives, neighbours in structure and some others; about 5% of the full set was active somewhere.
LmPK inh – qHTS Assay for Inhibitors of Leishmania Mexicana Pyruvate Kinase (LmPK); Potency, µM (highest dose often 57.5 µM), most hits filed as inhibitors; purified LmPK, Kinase-Glo ATP luminescence, 1 h; Q27686; AID 1721, 2009; 0.37% of 290,000 active
Target sequence (Q27686 whole entry, looked up): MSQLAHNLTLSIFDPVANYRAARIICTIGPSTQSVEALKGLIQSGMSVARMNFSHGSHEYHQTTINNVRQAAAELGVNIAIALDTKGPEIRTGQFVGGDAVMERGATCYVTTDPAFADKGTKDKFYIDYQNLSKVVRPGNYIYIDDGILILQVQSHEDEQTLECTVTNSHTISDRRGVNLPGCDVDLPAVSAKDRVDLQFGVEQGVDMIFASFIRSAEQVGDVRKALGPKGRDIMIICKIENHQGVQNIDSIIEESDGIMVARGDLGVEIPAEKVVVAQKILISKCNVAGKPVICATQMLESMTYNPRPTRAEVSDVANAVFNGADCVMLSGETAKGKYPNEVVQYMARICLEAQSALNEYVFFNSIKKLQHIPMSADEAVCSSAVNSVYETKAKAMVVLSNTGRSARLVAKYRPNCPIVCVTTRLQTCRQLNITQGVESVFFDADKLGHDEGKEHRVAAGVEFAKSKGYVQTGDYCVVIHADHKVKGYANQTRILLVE
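Purified LmPK (0.1 nM) with 0.5 mM PEP and 0.1 mM ADP in imidazole buffer pH 7.2 with MgCl2/KCl, 1 h at room temperature. ATP formed was read by luciferase luminescence and normalized to no-enzyme and uninhibited controls.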
HCMV inh – qHTS Assay for inhibitors of the human cytomegalovirus (HCMV); 4.5% of 410,000 active; HFF cells, HCMV-luciferase reporter, 72 h; stronger effect = lower value; activity change, negative = inhibition, % at 57.5 µM; AID 1259415, 2018; in the data active = activity change below about -60%; inconclusive = no clear call, values can overlap the other calls; inactive = above about -39%
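Cell-based, HFFs, 1000 cells/well, 16 h 37C; cpds in DMSO + HCMV-luc, MOI 1 PFU/cell; 72 h 37C; OneGlo luminescence after 5 min RT; norm. to buffer vs Salinomycin 10uM.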
VACV mCherry inh – qHTS for Stage-Specific Inhibitors of Vaccinia Orthopoxvirus: mCherry Reporter Primary qHTS; Vaccinia virus mCherry reporter infection, fluorescence; Potency, µM (series often up to 36.5 µM), actives largely listed as inhibitors; 0.63% of 310,000 active; calls by dose curve; tested in A549 cells; also: nearly all actives have a fitted effect of over 35% in size
Tb PYK inh – qHTS of Trypanosoma Brucei Inhibitors; pyruvate kinase (Trypanosoma brucei), Q57TT1; TbPYK enzyme, Kinase-Glo Plus ATP luminescence, 45 min; Potency, µM (series often up to 76.8 µM), hits mostly inhibitors; 0.12% of 410,000 active; AID 624173, 2012; also: nearly all actives have a fitted effect of over 50% in size
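ADP (130 uM final) triggers the TbPYK reaction after compound addition; incubation is 45 min at room temperature. Kinase-Glo Plus is then added and luminescence imaged. Normalized data are fitted to concentration-effect curves.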
VACV Venus inh – qHTS for Stage-Specific Inhibitors of Vaccinia Orthopoxvirus: Venus Reporter Primary qHTS. 0.46% of 330,000 active. Potency, µM (doses to about 36.5 µM), hits mostly inhibitors. Vaccinia virus Venus reporter expression, fluorescence; calls by dose curve; tested in A549 cells; also: nearly all actives have a fitted effect of over 30% in size
Hits are given with their value; ! = repeats disagree. Unless noted, calls follow the shape of the dose curve; as a rule, active = well fitted curve in the direction sought with a large enough effect; inconclusive = small, poorly fitted or top-dose-only effect, or another doubt; inactive = no such curve, though single readings can be large; an effect the other way counts as inactive or inconclusive.

`Cn1c(/C=C/N2CCOCC2)c(C(=O)c2ccc(Br)cc2)c(=O)n(C)c1=O` gave LmPK inh inactive, HCMV inh inactive, Tb PYK inh inactive and VACV Venus inh inactive.
For CCCCCCc1cc2cc(S(=O)(=O)c3ccc(F)c(Cl)c3)c(=O)oc2cc1O the results were LmPK inh inactive, HCMV inh -102, VACV mCherry inh inconclusive, Tb PYK inh inactive and VACV Venus inh inconclusive.
Screening Cc1nn(-c2ccccc2)c2nc(N)c(C#N)c(-c3ccc(O)c(O)c3)c12 returned LmPK inh inactive, HCMV inh -62, VACV mCherry inh inconclusive, Tb PYK inh inactive and VACV Venus inh inconclusive.
Cc1ccccc1OCC(=O)Nc1ccc2c(c1)Cc1ccccc1-2 was read as LmPK inh inactive, HCMV inh inactive and Tb PYK inh inactive.
`CCn1c(/C=C/c2cc(Br)ccc2O)nc2ccccc2c1=O` gave LmPK inh inactive, HCMV inh -93 and Tb PYK inh inactive.
Cc1ccc(NS(=O)(=O)c2ccc(N3C(=O)CCC3=O)cc2)cc1 was read as LmPK inh inactive, HCMV inh -84 and Tb PYK inh inactive.
Screening O=S(=O)(c1ccc(OC(F)(F)F)cc1)N1CCC(c2nnnn2-c2ccc(F)cc2)CC1 returned HCMV inh -73.1, VACV mCherry inh inactive, Tb PYK inh inactive and VACV Venus inh inactive.
`CCOC(=O)c1ccc(N2C(=O)c3n[nH]c(-c4ccco4)c3C2c2cccc(F)c2)cc1` (stereo unspecified) gave HCMV inh -98, VACV mCherry inh inactive, Tb PYK inh inactive and VACV Venus inh inactive.
Screening COc1nc(Nc2nc3ccccc3c(=O)[nH]2)nc2ccc(C)cc12 returned LmPK inh inactive, HCMV inh -100, VACV mCherry inh 2µM, Tb PYK inh inactive and VACV Venus inh 2µM.
Screening N/C(=N\OC(=O)c1cccc(Br)c1)c1ccccn1 returned LmPK inh inconclusive, HCMV inh inactive and Tb PYK inh inactive.
COc1cccc(NC(=S)NN2CCN(C)CC2)c1 was read as LmPK inh inactive, HCMV inh inactive, Tb PYK inh inactive and VACV Venus inh inactive.
Screening COc1ccc(N(Cc2ccccc2)S(=O)(=O)c2cccc(C(=O)Nc3ncccc3C)c2)cc1 returned HCMV inh inactive and Tb PYK inh inactive.
Screening OC[C@@H]1CN(Cc2ccccc2)C[C@H](n2cnc3c(NCc4ccncc4)ncnc32)O1 returned HCMV inh inactive, VACV mCherry inh inactive, Tb PYK inh inactive and VACV Venus inh inactive.
`Cc1ccc(C(=O)O)cc1Nc1ncnc2sc3c(c12)CCC3` gave LmPK inh inactive, HCMV inh inactive and Tb PYK inh inactive.
Screening CCCCn1c(SCC(=O)c2ccc(O)c(O)c2)nc2ccsc2c1=O returned LmPK inh inactive, VACV mCherry inh 22µM, Tb PYK inh inactive and VACV Venus inh inconclusive.
For Cc1nn(C(=O)c2cccc(F)c2)c(C)c1S(=O)(=O)N1CCCCCC1 the results were HCMV inh -91, VACV mCherry inh inactive, Tb PYK inh inactive and VACV Venus inh inactive.
Screening COc1ccc(-c2ccc3[nH]c4c(c3c2)CCN2C[C@@H]([C@H](C)O)[C@@H](N(C)C(=O)Nc3cc(Cl)cc(Cl)c3)C[C@@H]42)cc1 returned HCMV inh inactive, VACV mCherry inh inactive, Tb PYK inh inactive and VACV Venus inh inconclusive.
`O=C(NC(NC(=S)Nc1ccccc1Cl)C(Cl)(Cl)Cl)c1cccc(Cl)c1` (stereo unspecified) gave LmPK inh inactive, HCMV inh -98.7, VACV mCherry inh 12.6µM, Tb PYK inh inactive and VACV Venus inh inconclusive.
`CCOC(=O)C1CCCN(C(=O)COc2ccc(S(=O)(=O)N3CCOCC3)cc2)C1` (stereo unspecified) gave HCMV inh inactive, VACV mCherry inh inactive, Tb PYK inh inactive and VACV Venus inh inactive.
For C[C@@H](NC(=O)CN(c1ccccc1)S(=O)(=O)N(C)C)c1ccccc1 the results were HCMV inh -105.2, VACV mCherry inh inactive, Tb PYK inh inactive and VACV Venus inh inactive.
For O=C(O)/C=C/c1ccc(S(=O)(=O)Nc2ccc(C(=O)NCC(=O)O)cc2)cc1 the results were LmPK inh inactive, HCMV inh inactive, VACV mCherry inh inactive, Tb PYK inh inactive and VACV Venus inh inactive.
